Inconclusive results are not listed. Active and inactive are the calls of the source. Calls follow the shape of the dose curve; as a rule, active = well fitted inhibition curve with a large enough effect; inconclusive = small, poorly fitted or top-dose-only effect; inactive = flat fitted curve, though single readings scatter.
Assay: qHTS profiling for inhibitors of Plasmodium falciparum proliferation (AID 504749);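 also: 0% = DMSO vehicle and full inhibition = artemisinin control; nearly all actives have a fitted effect of over 60% in size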
Conditions: P. falciparum in erythrocytes, SYBR Green DNA, 72 h; at 28.7 µM (top of the series); parasite line A
Procedure, shortened: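 SYBR Green fluorescence (ex 485 nm, em 535 nm) reports parasite DNA after 72 h compound exposure of infected red cells at 0.3% parasitemia, 2.5% hematocrit; signal normalized to 0.29 uM artemisinin and vehicle wells.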

Row | Compound | activity, negative = inhibition
1 | CC(C)C[C@@H](N)C(=O)O | 7.68% (inactive)
2 | COc1ccc(O)cc1 | -6.25% (inactive)
3 | COc1ccccc1OC(=O)Oc1ccccc1OC | -1.25% (inactive)
4 | CCCNC(C)(C)COC(=O)c1ccccc1 | -2.07% (inactive)
5 | Cc1cccc(C)c1NC(=O)CC12CCCN1CCC2 | 2.82% (inactive)
6 | C[C@@H]1O[C@@H](OC[C@H]2O[C@@H](Oc3c(-c4ccc(O)c(O)c4)oc4cc(O)cc(O)c4c3=O)[C@H](O)[C@@H](O)[C@@H]2O)[C@H](O)[C@H](O)[C@H]1O | 3.3% (inactive)
7 | COC(=O)c1cccnc1 | 7.8% (inactive)
8 | CC(C(=O)O)c1ccc2c(c1)Cc1cccnc1O2 (centres undefined) | 5.68% (inactive)
9 | CCOc1ccc(C(=O)OCCN(CC)CC)cc1 | 11.5% (inactive)
10 | CC(C)c1cc2c(cc1S(=O)(=O)O)[C@@]1(C)CCC[C@@](C)(C(=O)O)[C@@H]1CC2 | 12.2% (inactive)
11 | CCN(CC)CC1CCCCN1CC(=O)N1c2ccccc2C(=O)Nc2cccnc21 (centres undefined) | 6.16% (inactive)
12 | Cc1cc(=O)[nH]c(=S)[nH]1 | 10.7% (inactive)
13 | CCOc1cc(NC(C)=O)ccc1C(=O)OC | 4.89% (inactive)
14 | CCCCCCCCCCCCCCCCN | 0.565% (inactive)
15 | NNC(=O)CP(=O)(c1ccccc1)c1ccccc1 | 8.38% (inactive)
16 | CCCCCC(N)=O | 6.64% (inactive)
17 | O[C@@H]1CO[C@H]2[C@@H]1OC[C@@H]2O | 8.49% (inactive)
18 | CCCCCCCCCCCCCCCCCCO | 2.93% (inactive)
19 | NNc1nnc(NN)c2ccccc12 | 11.4% (inactive)

From PubChem BioAssay (NCATS)
